# Screens from PubChem.
# Compounds with a hit are over-represented: about 9.2% of the library has one in this group of screens.
# ELG1 DNA repair – inhibitors of ELG1-dependent DNA repair in HEK293T cells | HEK293T ELG1-luciferase reporter, luminescence, 16 h; DNA damage induced by 5-fluorouridine | Potency, µM (titrated, usually from 46.1 µM), usual class: inhibitors | 330,000 tested, 2.3% active; also: nearly all actives have a fitted effect of over 55% in size
#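 Reporter activity after DNA damage by 5-fluorouridine is monitored. Compound-treated cells incubate 16 hr at 37 °C, then ONE-Glo is added for 30 min before luminescence reading.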
# ELG1 genotox – genotoxicity induction in ELG1-luciferase HEK293T cells. AID 504466. HEK293T ELG1-luciferase reporter, luminescence, 16 h. Potency, µM (doses to about 46 µM), hits mostly activators. 330,000 tested, 1.3% active; also: nearly all actives have a fitted effect of over 60% in size
#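 HEK293T cells expressing luciferase-tagged ELG1 were treated with compound or DMSO for 16 hr at 37°C. Luciferase activity was then read after 30 min with ONE-Glo at room temperature; rising signal flags genetic stress.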
# NPC1 prom act – activators of NPC1 promoter; Huh7 NPC1 promoter luciferase reporter, 24 h; Potency, µM (top dose mostly 9.22 µM), usual class: activators; 320,000 tested, 2.4% active; AID 485313; also: nearly all actives have a fitted effect of over 60% in size
#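 Stable NPC1-promoter luciferase Huh7 line; cpd (DMSO) 24 h, 37 °C, 5% CO2; Amplite luciferase reagent 10 min RT; luminescence readout. qHTS format.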
# SMN2 splice enh – enhancers of SMN2 splice variant expression. 210,000 tested, 2.8% active. AID 1458. Potency, µM (doses to about 46.1 µM), usual class: activators. HEK293 SMN2-luciferase splicing reporter, luminescence, 30-36 h; also: nearly all actives have a fitted effect of over 55% in size
#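 HEK293 cells carry an SMN2 […]–luciferase reporter in which exon 7 inclusion puts luciferase in frame. Cells were plated 10-12 h before compound addition, then incubated 30-36 h at 37C. ONE-Glo luminescence was read; sodium butyrate at 4.5 mM final served as control.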
# Rab9 promoter act – activates the Rab9 promoter | Potency, µM (top dose mostly 9.22 µM), usual class: activators | 320,000 tested, 2.8% active | Huh7 Rab9 promoter-luciferase reporter, luminescence, 24 h; also: nearly all actives have a fitted effect of over 60% in size
#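 Luciferase signal after 10 min detection reagent at ambient indicates Rab9 promoter upregulation; stably transfected Huh7 cells were treated 24 h with compound in DMSO at 37 °C, 5% CO2.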
# FLuc counter – inhibits or activates purified firefly luciferase, miR-21 counter-screen; P08659; purified FLuc, Km substrates, luminescence inhibition; Potency, µM (highest dose often 57.5 µM), most hits filed as inhibitors; 360,000 tested, 6.9% active; also: nearly all actives have a fitted effect of over 55% in size
# Target sequence (P08659 whole entry, looked up): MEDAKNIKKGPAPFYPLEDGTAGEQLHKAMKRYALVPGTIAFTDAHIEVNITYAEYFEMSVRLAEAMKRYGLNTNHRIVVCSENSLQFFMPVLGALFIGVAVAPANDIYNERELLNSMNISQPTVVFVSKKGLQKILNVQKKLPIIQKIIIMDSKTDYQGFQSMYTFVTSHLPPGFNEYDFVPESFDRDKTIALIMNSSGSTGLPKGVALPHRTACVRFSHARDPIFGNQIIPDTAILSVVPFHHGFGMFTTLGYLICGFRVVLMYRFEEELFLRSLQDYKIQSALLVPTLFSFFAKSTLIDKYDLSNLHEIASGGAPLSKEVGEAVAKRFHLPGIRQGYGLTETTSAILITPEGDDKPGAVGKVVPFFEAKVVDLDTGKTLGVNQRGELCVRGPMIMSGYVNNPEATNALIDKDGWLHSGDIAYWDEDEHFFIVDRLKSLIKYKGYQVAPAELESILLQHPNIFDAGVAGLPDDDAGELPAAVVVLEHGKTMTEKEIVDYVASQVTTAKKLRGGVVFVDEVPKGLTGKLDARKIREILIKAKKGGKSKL
#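 Biochemical qHTS of compounds, final roughly 60 µM downward over six points, against 10 nM purified firefly luciferase using Km concentrations of substrates (10 uM D-luciferin, 10 uM ATP) in Tris acetate pH 7.5 buffer; luminescence output.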
# Numbers stand for hits; 0 = inactive; ? = inconclusive; - = not tested or not shown; [ ] = remark or other dose. Calls follow the shape of the dose curve; as a rule, active = well fitted curve in the direction sought with a large enough effect; inconclusive = small, poorly fitted or top-dose-only effect, or another doubt; inactive = no such curve, though single readings can be large; an effect the other way counts as inactive or inconclusive.
SMILES,ELG1 DNA repair,ELG1 genotox,NPC1 prom act,SMN2 splice enh,Rab9 promoter act,FLuc counter
Cc1ccc(N/N=C/c2cccnc2)cc1,?,?,?,?,?,16.9µM
Cc1ccc(/C=N/NC(=O)c2ccccn2)s1,?,?,1.3µM,4µM,0.5µM,?
Cc1cc(OCc2cc(C(=O)N3CCCCCC3)no2)cc(C)c1Cl,?,?,2.82µM,-,2.51µM,13.5µM
CCOC(=O)C1CCN(C(=O)c2cc3cc4cc(OC)ccc4nc3o2)CC1,?,0,?,11µM,3.2µM,?
O=C(/C=C/c1ccccc1)Nc1ccc(Br)cn1,?,?,0,11µM,1.4µM,?
O=C(C1CCN(S(=O)(=O)c2ccccc2)CC1)N1CCc2ccccc21,0,0,0,-,?,21µM
Cc1ccc(N/C=C/C(=O)c2cccs2)cc1,?,0.164µM,?,2µM,0.141µM,0.12µM
Cc1cc(NC(=O)c2c(F)cccc2Cl)no1,?,0,0,0,0,0
CCOC(=O)c1ccc(NS(=O)(=O)c2ccc3[nH]c4c(c3c2)CCCCC4)cc1,-,-,-,-,-,0
COCc1nn2cc(-c3ccc(C)cc3)nc2s1,-,-,-,2.5µM,-,1.3µM
O=C(Nc1ccncc1)c1ccc(-c2ccccc2)cc1,1.8µM,0,0,0,0,?
COc1ccc(CNC(=S)Nc2cccc(OC)c2)cc1,0,0,0,-,0,0
CCOc1ccc(-c2oc3cc(Cl)ccc3c(=O)c2O)cc1OC,-,-,-,0,-,0
CC(=O)N[C@H](C(=O)N[C@@H](C)C(=O)N[C@H](C#N)CC(=O)O)C(C)C,-,-,0,-,0,0
CC(=O)c1ccc(-c2nnc(CCC(=O)N3CCCC(C(=O)CC(C)C)C3)o2)s1 (stereo not given),?,?,4.5µM,-,3.5µM,19µM
COc1cc(/C=C2/C(=N)N3C(c4ccccc4)=CSC3=NC2=O)ccc1OCC(=O)O,0,0,0,-,0,27µM
CCN1CCN(C(=O)/C=C/c2c(F)cccc2Cl)CC1,0,0,0,0,0,0
O=C(O)c1cccc(-c2ccc(/C=N/NC(=O)C3COc4ccccc4O3)o2)c1 (stereo not given),?,0,0,0,0,24µM
CCS(=O)(=O)N1CCCC(C(=O)NCCOC)C1 (stereo not given),-,-,-,-,-,0
CN(C)c1ccc(-c2noc(C3CCN(C(=O)Nc4ccc(Cl)cc4)CC3)n2)cc1,?,0,0,-,0,0
CC1CCc2sc(C(=O)Nc3ccc(C(N)=O)cc3)cc2C1 (stereo not given),?,?,?,-,0,2.39µM
O=C(/N=C1\NC(=O)C(F)(C(F)(F)F)S1)NC1CCCCC1 (stereo not given),0,0,0,?,0,13µM
CC(=O)Nc1cccc(-c2nc3ccccc3o2)c1,0,?,0,-,0,19µM
CS(=O)(=O)Nc1ccc(C2=NN(S(C)(=O)=O)C(c3ccccc3)C2)cc1 (stereo not given),?,0,0,?,0,0
COCCCN1C(=O)c2ccccc2CC1(C)C(=O)NC1CCCCC1 (stereo not given),-,-,-,0,-,0
SMILES,ELG1 DNA repair,ELG1 genotox,NPC1 prom act,SMN2 splice enh,Rab9 promoter act,FLuc counter
CC1CCC(NC(=O)Cn2cc3c(n2)CCCC3)CC1 (stereo not given),?,7.3µM,?,0,?,?
CCc1cccc2c(-c3ccc(F)cc3)nc(SCC(=O)Nc3ccccc3)nc12,-,-,-,0,-,0
Cc1ccc2nc(=O)c(NNc3ccccc3)cnc2c1,?,?,?,17.8µM,?,?
C/C(=N\NC(=O)c1ccc(Cl)cc1)c1ccc(Br)s1,?,0,0,0,0,?
Nc1ccc2nn(-c3cccc4ccccc34)nc2c1,?,0,0,0,0,19µM
CC(C)CN1C(=O)c2ccc(C(=O)Nc3ccccc3C(=O)O)cc2C1=O,?,?,2.51µM,-,4.47µM,3.01µM
Cc1cc(C)n(-c2nc3ccccc3s2)n1,?,?,0,-,0,21.3µM
S=C(NCCc1ccccc1)NCc1cccc(Cl)c1,0,0,0,-,0,0
COC(=O)c1c(SC)nc2ccccc2c1OCc1ccccc1C,-,-,-,-,-,0
CCn1c2ccccc2c2cc(NC(=O)c3cccc(OC)c3)ccc21,0,0,?,?,?,17µM
COc1ccc(OC)c(S(=O)(=O)N2CCC(c3ccncc3)CC2)c1,-,-,-,-,-,0
O=C(CSc1ccc(-c2ccc(Cl)cc2)nn1)N1CCCc2ccccc21,0,0,0,0,0,15.1µM
Cc1ccc(N(CC(=O)Nc2cccc(Cl)c2)S(=O)(=O)c2cccs2)cc1,-,-,-,0,-,0
CC(=O)O/N=C/c1c(N2CCOCC2)n(C)c2ccccc12,?,0,0,0,0,0
Fc1ccccc1NC(=S)NCCc1cccc(Cl)c1,?,0,?,-,?,23.9µM
CCOc1cccc(C(=O)Nc2ccc(-c3nc4ncccc4o3)cc2C)c1,-,-,-,-,-,0
COc1ccc(Br)cc1CNC(=O)Cn1nc(C)n2cccc2c1=O,0,0,0,-,0,0
CC1CCCCN1C(=O)c1ccc2c(c1)N(Cc1ccc(Cl)cc1)C(=O)c1ccccc1S2=O (stereo not given),-,-,-,0,-,0
CCOc1ccc(CCNC(=O)CCN2N=C(c3ccc(OC)cc3)CCC2=O)cc1OCC,-,-,-,-,-,0
Cc1ccc(S(=O)(=O)N2[C@@H](c3ccccc3F)C(C(=O)O)=CC[C@H]2c2ccc(Cl)c(Cl)c2)cc1,0,0,0,-,0,0
Cc1nn(-c2ccccc2)c(C)c1/C=N/NC(=O)c1cc(C23CC4CC(CC(C4)C2)C3)[nH]n1,16µM,0,0,?,0,?
COCCNC(=S)NNC(=O)c1cc(-c2cccnc2)nc2ccccc12,0,0,0,-,0,8.5µM
Cc1ccc(-c2cc(C(=O)NCc3ccccn3)c3ccccc3n2)cc1,?,0,0,?,0,4.3µM
CCOc1cccc2cc(-c3cn4c(n3)sc3ccccc34)c(=O)oc12,-,-,-,-,-,0.477µM
Cc1c(Cc2ccccc2)c(=O)oc2cc(OC(=O)c3ccccc3)ccc12,0,0,0,0,0,?
SMILES,ELG1 DNA repair,ELG1 genotox,NPC1 prom act,SMN2 splice enh,Rab9 promoter act,FLuc counter
COc1ccc(OCc2cc(C(=O)NCC(C)(C)N3CCOCC3)no2)c(Cl)c1,0,0,0,-,0,?
O=C(Nc1nnc(Cc2ccccc2)s1)c1ccco1,?,16µM,?,?,?,17µM
COc1ccc(-c2ccc(SCC(=O)c3ccccc3)nn2)cc1OC,?,0,0,0,0,24µM
CC(C)Cc1ccc(C(=O)Nc2ccc(Cc3ccncc3)cc2)o1,20.6µM,0,0,-,0,?
CC1=NN(c2ccccc2)C(=O)/C1=C/c1c(O)n(-c2ccc(F)c(Cl)c2)[nH]c1=O,?,0,0,0[1.84 µM],?,2.7µM
CCOc1ccccc1NC(=O)COc1ccc(S(=O)(=O)NC2CCCCC2)cc1,-,-,-,0,-,8.49µM
O=C(Nc1ccc(Cl)cn1)Nc1ccccc1F,?,0,0,?,0,?
